13 compounds from PubChem BioAssay (NCI) can be followed below.

Test systems include SK-MEL-2 melanoma; EKVX NSCLC; SN12C renal; UO-31 renal; TK-10 renal; ACHN renal; CAKI-1 renal; A498 renal; CCRF-CEM leukemia; MOLT-4 leukemia.
Common to all, as to assay: NCI-60 one-dose screen, 48 h (100 = growth as untreated, 0 = no growth, -100 = all killed)
What all share (settings): 10 µM unless noted

Structures are written as SMILES. About 83,000 compounds went through this panel and 20% of them were active in at least one assay; those are over-represented in the sample as a whole.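 Assay: single dose, 48 h. Readout: percent growth (0 = no net growth; negative = cell death). Active: <10.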 Unmarked numbers belong to inactive results. Active and inactive are the calls of the source.

Consider `COc1cc(/C=C/c2cc(/C=C/c3ccc(O)c(OC)c3)n(C(=O)c3ccccc3Br)n2)ccc1O`, for which the growth in the test with SK-MEL-2 melanoma is -0.325% (active); in the test with EKVX NSCLC, 30.6%; with SN12C renal, 14.2%; in the test with UO-31 renal it was 23.9%; with TK-10 renal, 65%; in the test on ACHN renal, 25.1%. Also, the growth is -34.8% (active) in the test with CAKI-1 renal, 56.4% with A498 renal, 3.52% (active) in the test on CCRF-CEM leukemia and -6.53% (active) in the test on MOLT-4 leukemia.
`O=C(N/N=C\c1cc(Br)ccc1O)c1ccncc1`: the growth was 31.4% in the test on SK-MEL-2 melanoma; 29.6% in the test on EKVX NSCLC; 46.5% in the test with SN12C renal; 23.4% in the test on UO-31 renal; 43.7% in the test with TK-10 renal; 27.3% in the test on ACHN renal. Besides, the growth was 24.7% in the test on CAKI-1 renal, 74.1% in the test with A498 renal, 8.77% (active) in the test with CCRF-CEM leukemia and -10.7% (active) in the test on MOLT-4 leukemia.
Take `CC(=O)Nc1ccc(/C=N/N2CCCCCC2)cc1`: the growth was 118% in the test on SK-MEL-2 melanoma; 98.8% in the test with EKVX NSCLC; 83.3% with SN12C renal; 93.9% with UO-31 renal; 114% in the test on TK-10 renal; 79.1% in the test with ACHN renal. Also, the growth was 92.7% with CAKI-1 renal, 108% in the test with A498 renal, 106% in the test with CCRF-CEM leukemia and 102% in the test on MOLT-4 leukemia.
Take `CCCCOc1nc2ccccc2cc1/C=C/c1cc(/C=C/c2cc3ccccc3nc2OCCCC)n(-c2ccccc2)n1`: the growth with SK-MEL-2 melanoma was 101%; with EKVX NSCLC, 105%; with SN12C renal, 95.3%; in the test with UO-31 renal it was 75.2%; in the test with TK-10 renal, 119%; with ACHN renal, 103%. The growth is 88.3% in the test on CAKI-1 renal, 95.9% in the test with A498 renal, 101% with CCRF-CEM leukemia and 99% in the test with MOLT-4 leukemia.
Take `CN(C)c1nc(-c2cccs2)n2nc(-c3ccc(Cl)cc3)cc2n1`: the growth in the test with SK-MEL-2 melanoma is 67%; in the test with EKVX NSCLC, 49.6%; with SN12C renal, 44.9%; in the test on UO-31 renal it was -63.9% (active); in the test with TK-10 renal, -23.1% (active); in the test on ACHN renal it was -21.1% (active). The growth is 18.8% in the test with CAKI-1 renal, -11.4% (active) in the test on A498 renal, 73.8% with CCRF-CEM leukemia and 82.1% with MOLT-4 leukemia.
Consider `COc1ccc(-c2cc(-c3ccc(OC)cc3)c3sc(=O)[nH]c3n2)cc1`, for which the growth in the test on SK-MEL-2 melanoma is 103%; with EKVX NSCLC it was 86.6%; with SN12C renal it was 73.7%; in the test with UO-31 renal, 53.4%; in the test on TK-10 renal, 89.8%; in the test with ACHN renal, 93.7%. The growth is 76.8% with CAKI-1 renal, -1.41% (active) with A498 renal, 108% in the test with CCRF-CEM leukemia and 92.9% in the test with MOLT-4 leukemia.
Turning to `O=C(CSc1nc2c(n1Nc1ccccc1)-c1ccccc1SC2)Nc1nccs1`, the growth in the test with SK-MEL-2 melanoma was 102%; in the test on EKVX NSCLC, 89.3%; with SN12C renal, 95.3%; in the test with UO-31 renal, 63.1%; with TK-10 renal it was 120%; in the test on ACHN renal it was 95.2%. For the same compound, the growth with CAKI-1 renal is 73.7%; in the test with A498 renal, 77%; in the test on CCRF-CEM leukemia it was 84.5%; in the test on MOLT-4 leukemia, 82.5%.
Take `Clc1ccc(Cl)c(N=Cc2ccc3c(c2)OCO3)c1`: the growth in the test with SK-MEL-2 melanoma is 109%; in the test with EKVX NSCLC, 98.8%; in the test with SN12C renal, 105%; with UO-31 renal, 86.6%; in the test with TK-10 renal, 107%; in the test on ACHN renal, 114%. Moreover, the growth with CAKI-1 renal is 94.6%; in the test with A498 renal it was 91.6%; in the test with CCRF-CEM leukemia it was 106%; in the test on MOLT-4 leukemia, 106%.
On to `CCN(CC)C(=O)O/N=C(/C)c1ccccc1`, for which the growth with SK-MEL-2 melanoma is 102%; in the test with EKVX NSCLC, 112%; in the test on SN12C renal it was 100%; in the test on UO-31 renal it was 101%; in the test on TK-10 renal, 87.2%; with ACHN renal, 112%. Further, the growth is 115% in the test with CAKI-1 renal, 103% in the test with A498 renal, 100% with CCRF-CEM leukemia and 109% in the test on MOLT-4 leukemia.
Take `COc1cc(C)c(Cl)cc1C1=NN(c2ccc(S(N)(=O)=O)cc2)C(/C=C/c2ccccc2)C1` (stereo not given): the growth in the test with SK-MEL-2 melanoma is 74.6%; in the test on EKVX NSCLC, 49.3%; in the test with SN12C renal, 20.6%; in the test on UO-31 renal it was 44.9%; in the test with TK-10 renal, 46%; with ACHN renal it was 15%. Besides, the growth in the test with CAKI-1 renal is 59.5%; in the test with A498 renal, 64.4%; in the test with CCRF-CEM leukemia, 54.5%; with MOLT-4 leukemia, 49.9%.
Turning to `CCCC(CCC)(C(N)=O)C(=O)O`, the growth is 120% in the test with SK-MEL-2 melanoma; 105% in the test with EKVX NSCLC; 102% with SN12C renal; 92.2% in the test on UO-31 renal; 115% in the test on TK-10 renal; 103% in the test on ACHN renal. In addition, the growth was 95.3% in the test with CAKI-1 renal, 104% in the test on A498 renal, 103% in the test on CCRF-CEM leukemia and 113% with MOLT-4 leukemia.
Regarding `COc1ccc(-c2cc(-c3cn(-c4cccc(Cl)c4)nc3-c3ccc(OC)cc3)[nH]c(=S)n2)cc1`, the growth was 88.9% in the test on SK-MEL-2 melanoma; 90.4% with EKVX NSCLC; 73.6% in the test with SN12C renal; 84.7% with UO-31 renal; 93.8% with TK-10 renal; 80.5% in the test with ACHN renal. For the same compound, the growth is 104% in the test on CAKI-1 renal, 69.3% with A498 renal, 73.6% with CCRF-CEM leukemia and 42.4% with MOLT-4 leukemia.
For `O=C(NNC(=O)c1cccc(Cl)c1)c1ccccc1`, the growth is 100% in the test with SK-MEL-2 melanoma; 103% in the test on EKVX NSCLC; 106% with SN12C renal; 99.3% in the test with UO-31 renal; 117% in the test with TK-10 renal; 130% in the test with ACHN renal. Also, the growth is 103% in the test on CAKI-1 renal, 73.2% with A498 renal, 98.4% in the test on CCRF-CEM leukemia and 100% in the test on MOLT-4 leukemia.
